Measurements taken from the supplement of paper PMC10981050.
Several values for one entry are separate records, joined by “and”; a condition that tells them apart may be missing. Identical values can stand only once. Counter-ions that a name gives are not always drawn.

Tests used:
Assay in all cases: cell viability relative to vehicle control; higher = less cytotoxic
Settings in all cases: 10 µM
K562 = tested on: K562
Method in brief: (§1)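 After removal of identity-inconsistent compounds, the Selleck bioactive, kinase and epigenetic probe libraries were screened on CRISPR-edited mutant clones and isogenic wild-type clones of four leukaemia lines. Plates were 384-well, each well holding 2000 cells in 50 µL medium and receiving a single 10 µM acoustically dispensed dose. CellTiter-Glo luminescence was read 48 h later, after the supernatant was taken off. Genedata Screener was used to express viability as percent of the on-plate vehicle control.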

MARIMO = tested on: MARIMO
Method in brief: as §1

MOLM14 = tested on: MOLM14
Method in brief: as §1

OCI-AML2 = tested on: OCI-AML2
Method in brief: as §1

Compound | cell viability (K562; SRSF2 genotype: SRSF2 P95H/wt) | cell viability (K562; SRSF2 genotype: SRSF2 wt/wt) | cell viability (MARIMO; SRSF2 genotype: SRSF2 P95H/wt) | cell viability (MARIMO; SRSF2 genotype: SRSF2 wt/wt) | cell viability (MOLM14; SRSF2 genotype: SRSF2 P95H/wt) | cell viability (MOLM14; SRSF2 genotype: SRSF2 wt/wt) | cell viability (OCI-AML2; SRSF2 genotype: P95H/wt) | cell viability (OCI-AML2; SRSF2 genotype: wt/wt)
OCC1(O)COc2cc(O)ccc2-c2cc(O)c(O)cc2C1 (stereo not drawn) [Protosappanin B] | 93.9% and 95.9% | 95.7% | 100% | 97.1% | 102% | 96.2% | 97.3% | 99.5%
CS(=O)(=O)Nc1cc2occ(NC=O)c(=O)c2cc1Oc1ccccc1 [Iguratimod] | 107% and 95.3% | 110% | 107% | 107% | 99.1% | 108% | 117% | 123%
CC[C@H](Nc1ncnc2[nH]cnc12)c1nc2cccc(F)c2c(=O)n1-c1ccccc1 | 84.3% and 82.3% | 88.8% | 65.6% | 70.5% | 57.3% | 54.8% | 51.2% | 58.6%
CNC(=O)c1cccc(-c2ccc3c(N4CCOC[C@@H]4C)nc(N4CCOC[C@@H]4C)nc3n2)c1 [Vistusertib (AZD2014)] | 44.8% and 43.3% | 38.4% | 60.8% | 48.5% | 35.1% | 28.9% | 29.2% | 28.8%
COc1ccc(-c2cc(=O)c3c(O)cc(O[C@@H]4O[C@H](CO[C@@H]5O[C@@H](C)[C@H](O)[C@@H](O)[C@H]5O)[C@@H](O)[C@H](O)[C@H]4O)cc3o2)cc1O [Diosmin] | 90.8% and 97.8% | 89.9% | 94.8% | 101% | 97.6% | 92.4% | 90.4% | 92.4%
Nc1ncnc2c1ncn2C1CC(O)C(CO)O1 (stereo not drawn) [2'-Deoxyadenosine monohydrate] | 113% and 106% | 105% | 96.4% | 94.5% | 102% | 99.6% | 95.5% | 96.5%
CN(C)C(=O)[C@H](O)[C@H](Cc1ccccc1)NC(=O)c1cc2cc(Cl)ccc2[nH]1 | 92.2% and 98.4% | 98% | 95.3% | 98.2% | 88.9% | 104% | 90% | 84.7%
COc1ccc(CC2c3cc(OC)c(OC)cc3CC[N+]2(C)CCC(=O)OCCCCCOC(=O)CC[N+]2(C)CCc3cc(OC)c(OC)cc3C2Cc2ccc(OC)c(OC)c2)cc1OC (stereo not drawn) [Atracurium besylate] | 90% and 97.2% | 87.9% | 87.3% | 84.9% | 75% | 97.1% | 115% | 108%
OCC(O)C(O)C(O)C(O)CO (stereo not drawn) [Dulcitol] | 102% and 104% | 99.7% | 105% | 107% | 99.9% | 106% | 105% | 103%
CO[C@H]1/C=C/O[C@@]2(C)Oc3c(C)c(O)c4c(O)c(c5c(nc6cc(C)ccn65)c4c3C2=O)NC(=O)/C(C)=C\C=C\[C@H](C)[C@H](O)[C@@H](C)[C@@H](O)[C@@H](C)[C@H](OC(C)=O)[C@@H]1C [Rifaximin (Xifaxan)] | 97.9% and 106% | 98.1% | 103% | 107% | 105% | 101% | 111% | 98.7%
OCc1c[nH]c2ccccc12 [Indole-3-carbinol] | 102% and 107% | 99.8% | 105% | 113% | 95.1% | 104% | 105% | 106%
CS(=O)(=O)c1ccc(C(=O)Nc2ccc(Cl)c(-c3ccccn3)c2)c(Cl)c1 [Vismodegib (GDC-0449)] | 93.4% and 96.9% | 96.7% | 101% | 104% | 103% | 104% | 96% | 92.9%
CC1(C)C(O[C@@H]2OC[C@@H](O)[C@H](O)[C@H]2O)CC[C@]23CC24CC[C@]2(C)[C@@H]([C@@]5(C)CC[C@@H](C(C)(C)O)O5)[C@H](O)C[C@@]2(C)C4C[C@@H](O[C@@H]2O[C@H](CO)[C@@H](O)[C@H](O)[C@H]2O)C13 (stereo partly drawn) [Astragaloside IV] | 110% and 114% | 113% | 112% | 102% | 108% | 114% | 116% | 102%
CCOC(=O)[C@H](CCc1ccccc1)N[C@H]1CS[C@H](c2cccs2)CN(CC(=O)O)C1=O [Temocapril HCl] | 102% and 101% | 98.8% | 101% | 113% | 99.7% | 102% | 102% | 111%
C=C1C[C@@]23CC[C@H]4[C@@](C)(CCC[C@@]4(C)C(=O)O[C@@H]4O[C@H](CO)[C@@H](O)[C@H](O)[C@H]4O)[C@@H]2CC[C@]1(O[C@@H]1O[C@H](CO)[C@@H](O)[C@H](O[C@@H]2O[C@H](CO)[C@@H](O)[C@H](O)[C@H]2O)[C@H]1O[C@@H]1O[C@H](CO)[C@@H](O)[C@H](O)[C@H]1O)C3 [Rebaudioside A] | 95.1% and 100% | 102% | 98.8% | 106% | 105% | 102% | 104% | 105%
Cc1cccc(-c2[nH]c(CNc3ccccc3F)nc2-c2ccc3ncnn3c2)n1 | 94.6% and 103% | 99.9% | 102% | 109% | 95.2% | 98% | 111% | 114%
COc1cc2c(cc1OC)[C@@H](Cc1ccc(Oc3cc(C[C@@H]4c5cc(OC)c(OC)cc5CCN4C)ccc3O)cc1)N(C)CC2 [Dauricine] | 38% and 41.8% | 18.5% | 2.46% | 15.1% | 1.5% | 1.07% | 5.34% | 4.94%
CC(C)CC(CC(=O)NO)C(=O)N[C@@H](Cc1ccc2ccccc2c1)C(=O)N[C@@H](C)C(=O)NCCN (stereo partly drawn) | 105% | 110% | 112% | 109% | 99.1% | 104% | 110% | 106%

Compound | cell viability (K562; SRSF2 genotype: SRSF2 P95H/wt) | cell viability (K562; SRSF2 genotype: SRSF2 wt/wt) | cell viability (MARIMO; SRSF2 genotype: SRSF2 P95H/wt) | cell viability (MARIMO; SRSF2 genotype: SRSF2 wt/wt) | cell viability (MOLM14; SRSF2 genotype: SRSF2 P95H/wt) | cell viability (MOLM14; SRSF2 genotype: SRSF2 wt/wt) | cell viability (OCI-AML2; SRSF2 genotype: P95H/wt) | cell viability (OCI-AML2; SRSF2 genotype: wt/wt)
OC[C@H]1O[C@@H](n2cnc3c(O)nc(O)nc32)[C@H](O)[C@@H]1O [Xanthosine] | 101% and 100% | 96% | 99.9% | 101% | 99.6% | 98.5% | 93.2% | 99.7%
CC#CC(=O)N1CC[C@@H](n2c(=O)n(-c3ccc(Oc4ccccc4)cc3)c3c(N)ncnc32)C1 [ONO-4059 (GS-4059) hydrochloride] | 91% and 102% | 95.7% | 97.2% | 107% | 91.4% | 95.8% | 91% | 88.9%
CCCCC(F)(F)[C@@]1(O)CC[C@H]2[C@@H](CC(=O)[C@@H]2CCCCCCC(=O)O)O1 [Lubiprostone] | 101% and 100% | 104% | 93.9% | 98% | 84.5% | 98.8% | 83.6% | 88%
O=P(O)(O)Oc1cccc2ccccc12 [1-Naphthyl phosphate potassium salt] | 104% and 95% | 97.8% | 87.5% | 107% | 91.7% | 104% | 83.9% | 91.1%
NC(=O)[C@H](CCCN=C(N)CCl)NC(=O)c1ccccc1 [Cl-amidine] | 101% and 98% | 95.7% | 101% | 97.2% | 98.4% | 99% | 111% | 102%
O=C1C[C@@H](c2ccc(O)c(O)c2)Oc2cc(O)cc(O)c21 [Eriodictyol] | 98.5% and 97.3% | 108% | 88.6% | 96.1% | 112% | 104% | 96.8% | 95.2%
O=C(/C=C/c1ccc(O)cc1)c1ccc(O)cc1O [Isoliquiritigenin] | 86.2% and 94.8% | 84.4% | 83.3% | 98.4% | 53.5% | 74.7% | 89% | 98%
NCCc1ccc(O)c(O)c1 [Dopamine hydrochloride (Inotropin)] | 89% and 91.3% | 93.1% | 88.6% | 103% | 80.9% | 100% | 99.9% | 105%
CN(C)CCc1c[nH]c2ccc(Cn3cncn3)cc12 [Rizatriptan Benzoate (Maxalt)] | 86.7% and 84.6% | 84.2% | 76.2% | 82.7% | 86.7% | 85.6% | 92.7% | 83.5%
Nc1ccc(O)cc1 [4-Aminophenol] | 63.2% and 50.9% | 83.5% | 45.6% | 50% | 12.1% | 23.2% | 3.01% | 12%
Cn1cnc2c(F)c(Nc3ccc(Br)cc3F)c(C(=O)NOCCO)cc21 | 84.2% and 92.4% | 79.5% | 41% | 38.6% | 45.8% | 28.9% | 39.5% | 42.5%
CC1(C)S[C@@H]2[C@H](NC(=O)[C@H](N)c3ccc(O)cc3)C(=O)N2[C@H]1C(=O)O [Amoxicillin sodium (Amox)] | 99.4% and 102% | 105% | 105% | 109% | 96% | 103% | 105% | 93.4%
COc1cc(CO)cc(OC)c1O [4-Hydroxy-3,5-dimethoxybenzyl alcohol] | 106% and 98.2% | 100% | 102% | 107% | 99.7% | 102% | 108% | 105%
C[C@@H]1CC(=O)c2c(ccc3c2C(=O)c2cccc(O)c2C3=O)C1 | 77.9% and 93.8% | 94.6% | 67.6% | 57.6% | 53.9% | 68.5% | 43.4% | 43.6%
CCc1ccc(OCc2ccccc2C(=O)Nc2ccc3nc(C)cc(N)c3c2)cc1 | 0.54% and 0.5% | 0.47% | 0.43% | 0.59% | 0.48% | 0.57% | 0.44% | 0.53%
OC[C@H]1O[C@H](O[C@H]2O[C@H](CO)[C@@H](O)[C@H](O)[C@H]2O)[C@H](O)[C@@H](O)[C@@H]1O [D-(+)-Trehalose dihydrate] | 103% and 99.5% | 102% | 106% | 111% | 104% | 108% | 105% | 108%
O=CCc1ccccc1 [Phenylacetaldehyde] | 99.4% and 97.2% | 92.8% | 97.5% | 95.2% | 107% | 97.2% | 99.5% | 93.5%
COc1cc2c(cc1OC)-c1cc3ccc4c(c3c[n+]1CC2)OCO4 [Epiberberine] | 84.1% and 89.4% | 85.8% | 98.2% | 98.2% | 94.8% | 86.9% | 86.4% | 89.3%
